High-throughput results: PubChem BioAssay, National Center for Advancing Translational Sciences (NCATS)
A selection: hits, their analogues and other compounds. The true share with any hit is near 3.9%.
D1 antag: antagonists of human D1 dopamine receptor; activity change, negative = inhibition, % at 10 µM; P21728; 360,000 tested, 3.2% active; HEK293 TREx D1 cells, calcium flux, dopamine EC80; hits give low values; in the data active means activity change below about -30%; further: on the % scale 0 is the no-effect control and ±100 the full control effect
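Tetracycline-induced HEK293 T-REx cells with force-coupled D1 receptor were loaded with a no-wash calcium dye. Compound was added after a 10 s baseline and read kinetically for 180 s; EC80 dopamine was then added and calcium flux followed another 180 s.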
Eya2 inh: blocks the phosphatase activity of human Eya2; O00167; recombinant Eya2, OMFP fluorescence dephosphorylation (OMFP is methylfluorescein phosphate); Potency, µM (highest dose often 76.9 µM), without a hit: top-dose activity, negative = inhibition, hits mostly inhibitors; 330,000 tested, 0.006% active; AID 488837; further: potency means the concentration at half of the fitted maximal effect; on the % scale 0 is the no-effect control and ±100 the full control effect
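Eya2 (0.2 uM) preincubated 10 min at ambient with compound, then OMFP substrate added at 50 uM; 10 min reaction in 50 mM HEPES pH 7.5, 50 mM NaCl, 5 uM MgCl2, 0.05% BSA, 1 mM DTT. Fluorescence read at Ex 485/Em 525 nm.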
GALK inhibitor: galactokinase (human) inhibition. P51570. Purified GALK, Kinase-Glo residual ATP luminescence. Potency, µM (top dose mostly 57.5 µM), for inactives: at the top dose activity change, negative = inhibition, usual class: inhibitors. 270,000 tested, 0.007% active; further: potency means the concentration at half of the fitted maximal effect; on the % scale 0 is the no-effect control and ±100 the full control effect
Target sequence (P51570 whole entry, looked up): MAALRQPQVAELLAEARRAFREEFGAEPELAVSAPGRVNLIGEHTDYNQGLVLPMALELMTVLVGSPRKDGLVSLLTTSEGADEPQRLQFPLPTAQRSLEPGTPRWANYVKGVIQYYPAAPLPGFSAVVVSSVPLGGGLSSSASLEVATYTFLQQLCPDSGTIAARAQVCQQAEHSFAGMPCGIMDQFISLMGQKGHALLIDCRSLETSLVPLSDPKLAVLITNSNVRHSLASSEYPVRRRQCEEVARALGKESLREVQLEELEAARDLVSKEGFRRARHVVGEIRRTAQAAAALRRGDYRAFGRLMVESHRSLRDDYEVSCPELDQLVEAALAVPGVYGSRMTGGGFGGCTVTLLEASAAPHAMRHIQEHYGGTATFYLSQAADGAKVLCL
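Kinase-Glo Plus luminescence measured ATP left after a 1 h room-temperature reaction. The reaction used 5 nM GALK, 100 uM galactose and 35 uM ATP at pH 8.0 (20 mM HEPES, 5 mM MgCl2, 60 mM NaCl, 1 mM DTT, 0.01% BSA).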
USP2a block: USP2a (human) protease inhibition; Potency, µM (highest dose often 38.3 µM), for inactives: at the top dose activity change, negative = inhibition, hits mostly inhibitors; O75604; USP2 core, Ub-CHOP2 coupled fluorogenic reporter, 485/531; 330,000 tested, 0.01% active;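 further: potency means the concentration at half of the fitted maximal effect; plate controls were DMSO wells for no effect and full inhibition by NEM control for full effect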
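Cell-free coupled assay: 10nM USP2 core preincubated 30min RT with compound in Tris-HCl pH 8.0/CaCl2/CHAPS buffer, then 25nM Ub-CHOP2 and 25nM reporter substrate; fluorescence (Ex 485/Em 531) read after 60min RT, normalized to NEM inhibition, concentration-response curves fitted.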
D1 agonist: human D1 receptor agonism | P21728 | HEK293 T-REx D1 cells, calcium flux, agonist mode | activation, % at 2 µM | 360,000 tested, 1% active | AID 504660; in the data active means activation above about 30%; further: 0% is about no effect
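Tetracycline-induced HEK293 TREx D1 cells, force-coupled to calcium signalling, were dye-loaded with a no-wash calcium kit. Compound was pin-added after a 10 s baseline. Fluorescence was read kinetically at 1 cycle/s for 180 s, with calcium rises flagged as agonism.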
D1 potentiator: human D1 dopamine receptor positive modulation | HEK293 TREx D1 cells, calcium flux, dopamine EC20 potentiation | AID 504651 | potentiation, % at 10 µM | 360,000 tested, 0.036% active; in the data active means potentiation above about 30%; further: 0% is about no effect
Numbers without * were called inactive; ? = inconclusive; . = no result given. Unless noted, the call rests on the fitted dose curve; in most records, active means well fitted inhibition curve with a large enough effect; inconclusive means small, poorly fitted or top-dose-only effect, or effect the other way; inactive means flat fitted curve, though single readings scatter.

SMILES | D1 antag | Eya2 inh | GALK inhibitor | USP2a block | D1 agonist | D1 potentiator
COc1ccc(OC)c(NC(=O)Nc2cccc(Cn3cccn3)c2)c1 | -36* | 6% | 2% | 0% | 0 | -10
Cc1ccc2c(c1)N(C(=O)CCC(=O)NCc1ccccc1Cl)CC(C)O2 (stereo not drawn) | -1 | . | . | . | 1 | -4
CC(=O)c1ccc(N2CCN(C(=O)Nc3ccc(F)cc3F)CC2)cc1 | 3 | 5% | 11% | 0% | 4 | -6
CCOC(=O)c1ccc(NS(=O)(=O)c2ccc(Cl)nc2)cc1 | -12 | -1% | 0% | -1% | 1 | -3
Cc1ccc(C(=O)NNC(=S)NC(=O)c2ccco2)cc1 | -11 | 1% | -2% | 4% | 59* | -8
O=C(Nc1ccc(F)cc1F)N1CCN(c2ccc(Cl)c(Cl)c2)CC1 | -32* | . | . | . | 28 | -3
O/N=C/c1ccc2ccccc2n1 | 0 | 1% | -1% | 0% | 0 | -2
CCC(=O)n1nc(-c2cccnc2)nc1NCc1ccccc1 | 8 | -6% | 1% | -1% | 0 | -4
Oc1ccc2[nH]ccc2c1 | -30* | -1% | 1% | 1% | 3 | -4
CCCSCCCNC(=O)c1ccc2nc(Cc3ccccc3)oc2c1 | 0 | . | . | . | 6 | 3
Oc1ccc(C[C@H]2CNCCN2CCc2cc(C(F)(F)F)cc(C(F)(F)F)c2)cc1 | 19 | 3% | . | 0% | 19 | -7
O=C1N(Cc2cccc(Cl)c2)C[C@@H]2C[C@@H](c3ccc4nonc4c3)N3CCC[C@@]123 | -36* | -13% | 0% | 0% | 8 | -5
Cn1c(-c2ccc(F)cc2)cnc1NCc1cc2c(cc1[N+](=O)[O-])OCO2 | -77* | -5% | -1% | -22% | 24 | -5
COc1ccccc1NS(=O)(=O)c1cc([N+](=O)[O-])ccc1N/N=C/c1sc(N2CCOCC2)nc1-c1ccccc1 | -9 | -14% | 1% | 4% | 33* | 0
CCCc1nn2c(=O)cc(COC(=O)c3ccc4c(c3)OCO4)nc2s1 | -2 | . | . | . | 6 | -6
CC(C)Cn1c(-c2ccc(S(=O)(=O)N3CCCC3)cc2)csc1=Nc1ccccc1 | 5 | . | . | . | 0 | -3
Cc1ccccc1C(=O)c1cccn1CC(=O)NCCCN1CCCCC1 | 15 | 5% | 1% | 1% | -1 | 0
Cc1cccc(-n2nc(C)c3c2NC2=C(C(=O)CCC2)C3c2ccccn2)c1 (stereo not drawn) | 21 | -6% | -3% | -1% | 3 | -3
COc1ccc(CCN(C)C2CCCN(S(=O)(=O)c3ccc(C)cc3)C2)cc1OC (stereo not drawn) | -37* | -1% | -3% | -1% | -3 | -9
Cc1ccc(C23CC4CC(CC(CN)(C4)C2)C3)cc1 | 22 | -4% | -2% | 0% | 42* | -6
O=C(Nc1cc(C(F)(F)F)ccc1Cl)C(Sc1nnc(-c2cccs2)o1)c1ccccc1 (stereo not drawn) | -45* | 1% | 0% | 0% | 10 | -6
S=C(Nc1ccc(Nc2ccccc2)cc1)NN1CCOCC1 | 7 | -1% | -4% | -3% | 2 | 0
CCN1CCC(N(Cc2ccc3c(c2)OCO3)C(=O)Nc2cc(F)ccc2F)CC1 | 7 | . | . | . | 11 | 0
Cc1ccc(-c2nc(N)c3c(-c4ccc(C)cc4)nn(C(C)(C)C)c3n2)cc1 | -46* | -41% | 0% | 2% | 2 | -20
COc1ccc(Cl)cc1NC(=O)CSc1nc(=O)[nH]c2c1CCC2 | -3 | . | . | . | 6 | 11
O=C(N/N=C/C(Cl)=C/c1ccccc1)c1ccccn1 | -22 | -15% | -1% | -3% | 2 | -8
